# Laboratory results from the supplement of paper PMC10646978.
# ± gives the standard deviation.
# Test system: RAW-Dual (murine macrophage reporter line)
# Assay: IRF reporter (Lucia luciferase) activity fold change vs agonist alone; higher = enhanced IRF activity
# Settings: modulator concentration 10 µM; agonist: 3'3'-cGAMP 10 ug/mL
# Summary of the method: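 Compound reached 10 μM final in each well by pin transfer, onto RAW-Dual murine macrophage reporter cells seeded at 50 000 per well in 384-well plates. After 1 hour at 37 °C, the cells were stimulated overnight with a PRR agonist. SEAP in the supernatant was read with QUANTI-Blue at 620 nm absorbance for NF-κB, and Lucia luciferase was read with QUANTI-Luc luminescence for IRF. Each signal was turned into fold change against the mean agonist-only control on the same plate, and two replicate plates were averaged with propagated errors.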
row,SMILES,IRF reporter
1,Cc1nc2sccn2c(=O)c1CCN1CCC(=C(c2ccc(F)cc2)c2ccc(F)cc2)CC1,0.92 ± 0.056
2,Cn1cnc([N+](=O)[O-])c1Sc1ncnc2nc[nH]c12,0.934 ± 0.031
3,CNC(=O)c1ccc2cc(C3(O)CCn4cncc43)ccc2c1 (stereo not given),0.932 ± 0.04
4,CCOC(=O)CN1CCOCCOCCN(CC(=O)OCC)CCOCCOCC1,0.974 ± 0.052
5,CCN(CC)CCNC(=O)c1c(C)[nH]c(/C=C2\C(=O)Nc3ccc(F)cc32)c1C.O=C(O)C[C@H](O)C(=O)O,0.0261 ± 0.0039
6,Cc1cc(C)n(CC2CCN(Cc3ccc(Br)cc3)CC2)n1,0.913 ± 0.05
7,O=C(NC(=S)Nc1ccc2[nH]c(=O)[nH]c2c1)c1ccc(F)cc1,0.927 ± 0.032
8,C=C1CCC(NS(=O)(=O)c2ccc(-c3coc(C)n3)cc2)CC1,1.22 ± 0.062
9,CC(=O)N1CCN(C(=O)Cn2cnc(-c3ccc(C)cc3)cc2=O)CC1,1.02 ± 0.058
10,Cc1[nH]c(=O)c(C#N)cc1-c1ccncc1,0.895 ± 0.027
11,O=C(NCCOc1cccc2ccccc12)Nc1cc(F)c(F)cc1Cl,0.886 ± 0.027
12,Cc1cc(C)n(CCCN2C(=O)c3cccc4cccc(c34)C2=O)n1,0.993 ± 0.054
13,CC(C)(C)C(O)/C=C/c1ccc2c(c1)OCO2 (stereo not given),0.45 ± 0.029
14,CN(C)c1ccc(O)c2c1C[C@H]1C[C@H]3[C@H](N(C)C)C(O)=C(C(N)=O)C(=O)[C@@]3(O)C(O)=C1C2=O.Cl,1.36 ± 0.37
15,CN(C)c1ccc(C=C2C(=O)C(=O)c3ccccc32)cc1Br,1.02 ± 0.21
16,Cc1cccc(C)c1NC(=O)CC(C)c1ccccc1 (stereo not given),1.03 ± 0.033
17,Cc1cc(CCNC(=O)c2cc3ccccc3s2)nn1C,0.82 ± 0.032
18,CCSc1nc(-c2cccs2)cc(C(F)(F)F)c1C#N,0.904 ± 0.13
19,CCN(CC)c1ccc(C=C(C#N)c2n[nH]c(N)c2C#N)c(OC)c1,0.577 ± 0.036
20,Cc1ncsc1C(=O)NC1CCC(F)(F)CC1,0.68 ± 0.034

row,SMILES,IRF reporter
1,Nc1ccccc1NC(=O)c1ccc(CNC(=O)OCc2cccnc2)cc1,0.17 ± 0.033
2,COc1cc(=O)n(C)cc1C(=O)Nc1cccnc1,0.943 ± 0.064
3,CC1=C(C(=O)N2CCOCC2)C(c2cccs2)NC(=O)N1 (stereo not given),0.933 ± 0.047
4,CCCCNc1ccc(C(=O)OCCN(C)C)cc1.Cl,0.824 ± 0.039
5,CC(O)(CNC(=O)NCc1ccc(F)cc1)c1ccc(-c2ccccc2)cc1 (stereo not given),1.08 ± 0.056
6,O=C(Nc1ccc(S(=O)(=O)Nc2nccs2)cc1)c1c(F)cccc1F,0.982 ± 0.026
7,Cc1ccc(Cn2c(N)nc3ccccc32)cc1,1.07 ± 0.07
8,Cc1ccc(Sc2c(C)nn(-c3ccccc3)c2OC(=O)C(C)(C)C)cc1,0.557 ± 0.031
9,Oc1c(Cl)cc(Cl)cc1C=Nc1cc(Cl)cc(Cl)c1,0.437 ± 0.019
10,CC(=O)Nc1ccc(O)cc1 [Prestw-868],0.972 ± 0.056
11,Cc1onc(-c2ccccc2)c1-c1ccc(S(N)(=O)=O)cc1,1.02 ± 0.031
12,Ic1cccc(Cn2nnc(-c3ccccc3)n2)c1,0.872 ± 0.04
13,COC(=O)C1C(=O)CC(C)(O)C(C(=O)OC)C1c1ccc2c(c1)OCO2 (stereo not given),1 ± 0.038
14,CCCCSc1nnc2c(n1)OC(c1cccc(C)n1)Nc1ccc(Br)cc1-2 (stereo not given),0.985 ± 0.14
15,CC(=O)Oc1cc2c(s1)CCN(C(C(=O)C1CC1)c1ccccc1F)C2.Cl (stereo not given),0.779 ± 0.073
16,CCN(CC)c1ccc(NC(=O)C(C)(C)C)cc1,0.901 ± 0.074
17,COC(=O)c1cc(Br)ccc1NC(=O)c1ccccc1,1.12 ± 0.045
18,CCCCc1oc2ccc(NS(C)(=O)=O)cc2c1C(=O)c1ccc(OCCCN(CCCC)CCCC)cc1.Cl,0.945 ± 0.067
19,CCC1OC(=O)C(C)C(OC2CC(C)(OC)C(O)C(C)O2)C(C)C(OC2OC(C)CC(N(C)C)C2O)C(C)(O)CC(C)CN(C)C(C)C(O)C1(C)O (stereo not given),0.727 ± 0.058
20,O=C1OCCN1C1CCN(C(=O)C2(c3ccc(F)cc3)CC2)C1 (stereo not given),0.843 ± 0.15

# Same assay, conditions: modulator concentration 10 µM; agonist: LPS 0.1 ug/mL
row,SMILES,IRF reporter
1,Cc1nc2sccn2c(=O)c1CCN1CCC(=C(c2ccc(F)cc2)c2ccc(F)cc2)CC1,1.12 ± 0.18
2,Cn1cnc([N+](=O)[O-])c1Sc1ncnc2nc[nH]c12,1.2 ± 0.33
3,CNC(=O)c1ccc2cc(C3(O)CCn4cncc43)ccc2c1 (stereo not given),0.964 ± 0.22
4,CCOC(=O)CN1CCOCCOCCN(CC(=O)OCC)CCOCCOCC1,1.23 ± 0.088
5,CCN(CC)CCNC(=O)c1c(C)[nH]c(/C=C2\C(=O)Nc3ccc(F)cc32)c1C.O=C(O)C[C@H](O)C(=O)O,0.048 ± 0.0053
6,Cc1cc(C)n(CC2CCN(Cc3ccc(Br)cc3)CC2)n1,1.19 ± 0.21
7,O=C(NC(=S)Nc1ccc2[nH]c(=O)[nH]c2c1)c1ccc(F)cc1,1.26 ± 0.13
8,C=C1CCC(NS(=O)(=O)c2ccc(-c3coc(C)n3)cc2)CC1,1.14 ± 0.11
9,CC(=O)N1CCN(C(=O)Cn2cnc(-c3ccc(C)cc3)cc2=O)CC1,1.17 ± 0.24
10,Cc1[nH]c(=O)c(C#N)cc1-c1ccncc1,1.31 ± 0.15
11,O=C(NCCOc1cccc2ccccc12)Nc1cc(F)c(F)cc1Cl,1.14 ± 0.17
12,Cc1cc(C)n(CCCN2C(=O)c3cccc4cccc(c34)C2=O)n1,1.09 ± 0.075
13,CC(C)(C)C(O)/C=C/c1ccc2c(c1)OCO2 (stereo not given),0.877 ± 0.16
14,CN(C)c1ccc(O)c2c1C[C@H]1C[C@H]3[C@H](N(C)C)C(O)=C(C(N)=O)C(=O)[C@@]3(O)C(O)=C1C2=O.Cl,1.04 ± 0.14
15,CN(C)c1ccc(C=C2C(=O)C(=O)c3ccccc32)cc1Br,1 ± 0.043
16,Cc1cccc(C)c1NC(=O)CC(C)c1ccccc1 (stereo not given),0.937 ± 0.25
17,Cc1cc(CCNC(=O)c2cc3ccccc3s2)nn1C,1.03 ± 0.06
18,CCSc1nc(-c2cccs2)cc(C(F)(F)F)c1C#N,1.18 ± 0.12
19,CCN(CC)c1ccc(C=C(C#N)c2n[nH]c(N)c2C#N)c(OC)c1,0.865 ± 0.12
20,Cc1ncsc1C(=O)NC1CCC(F)(F)CC1,1.01 ± 0.057

row,SMILES,IRF reporter
1,Nc1ccccc1NC(=O)c1ccc(CNC(=O)OCc2cccnc2)cc1,0.252 ± 0.025
2,COc1cc(=O)n(C)cc1C(=O)Nc1cccnc1,0.899 ± 0.17
3,CC1=C(C(=O)N2CCOCC2)C(c2cccs2)NC(=O)N1 (stereo not given),1.07 ± 0.11
4,CCCCNc1ccc(C(=O)OCCN(C)C)cc1.Cl,1.15 ± 0.34
5,CC(O)(CNC(=O)NCc1ccc(F)cc1)c1ccc(-c2ccccc2)cc1 (stereo not given),1.32 ± 0.1
6,O=C(Nc1ccc(S(=O)(=O)Nc2nccs2)cc1)c1c(F)cccc1F,1.52 ± 0.23
7,Cc1ccc(Cn2c(N)nc3ccccc32)cc1,1.09 ± 0.23
8,Cc1ccc(Sc2c(C)nn(-c3ccccc3)c2OC(=O)C(C)(C)C)cc1,1.08 ± 0.1
9,Oc1c(Cl)cc(Cl)cc1C=Nc1cc(Cl)cc(Cl)c1,1.05 ± 0.1
10,CC(=O)Nc1ccc(O)cc1 [Prestw-868],0.938 ± 0.19
11,Cc1onc(-c2ccccc2)c1-c1ccc(S(N)(=O)=O)cc1,1.02 ± 0.2
12,Ic1cccc(Cn2nnc(-c3ccccc3)n2)c1,1.28 ± 0.12
13,COC(=O)C1C(=O)CC(C)(O)C(C(=O)OC)C1c1ccc2c(c1)OCO2 (stereo not given),1.57 ± 0.16
14,CCCCSc1nnc2c(n1)OC(c1cccc(C)n1)Nc1ccc(Br)cc1-2 (stereo not given),1.02 ± 0.068
15,CC(=O)Oc1cc2c(s1)CCN(C(C(=O)C1CC1)c1ccccc1F)C2.Cl (stereo not given),1.01 ± 0.088
16,CCN(CC)c1ccc(NC(=O)C(C)(C)C)cc1,1.22 ± 0.17
17,COC(=O)c1cc(Br)ccc1NC(=O)c1ccccc1,1.24 ± 0.18
18,CCCCc1oc2ccc(NS(C)(=O)=O)cc2c1C(=O)c1ccc(OCCCN(CCCC)CCCC)cc1.Cl,1.2 ± 0.12
19,CCC1OC(=O)C(C)C(OC2CC(C)(OC)C(O)C(C)O2)C(C)C(OC2OC(C)CC(N(C)C)C2O)C(C)(O)CC(C)CN(C)C(C)C(O)C1(C)O (stereo not given),0.948 ± 0.11
20,O=C1OCCN1C1CCN(C(=O)C2(c3ccc(F)cc3)CC2)C1 (stereo not given),1.28 ± 0.3
